Source: PubChem BioAssay
Most compounds without a hit are left out; they make up all but 11% or so of the library.
VACV Venus inh = inhibitors of vaccinia virus (Venus reporter). Potency, µM (highest dose often 36.5 µM), inactives show at the top dose activity change, negative = inhibition, most hits filed as inhibitors. Vaccinia virus Venus reporter expression, fluorescence. 0.46% of 330,000 active; calls by dose curve; tested in A549 cells; further: on the % scale 0 is the no-effect control and ±100 the full control effect; nearly all actives have a fitted effect of over 30% in size
Pf growth 96h = inhibits malaria parasite growth, 96 h; Potency, µM (top dose mostly 28.7 µM), for the others: at the top dose activity change, negative = inhibition, actives largely listed as inhibitors; P. falciparum luciferase reporter growth, 96 h; AID 504834; 6.9% of 320,000 active; further: on the % scale 0 is the no-effect control and ±100 the full control effect
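Delayed-death screen, second-generation endpoint: infected erythrocytes, 2% hematocrit, 0.05% parasitemia final; 96 hours at 37 C, 5% CO2; luciferase detection reagent; luminescence decrease equals reduced growth.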
NS1 inh = blocks influenza NS1 protein function | 0.4% of 270,000 active | Potency, µM (top dose mostly 46.1 µM), without a hit: at the highest dose activity, positive = more growth; calls by dose curve; further: actives are rising curves; nearly all actives have a fitted effect of over 50% in size
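Growth recovery, yeast-based: influenza A NS1 expressed in S. cerevisiae causes slow growth, and suppressors are detected by OD600. The parent strain without NS1 is used as positive control.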
HCV inhibitor = blocks hepatitis C virus; Huh7.5.1 HCVcc-Cre infection, luciferase reporter, 44 h; Potency, µM (titrated, usually from 41.8 µM), inactives show top-dose activity change, negative = inhibition, most hits filed as inhibitors; 3.4% of 340,000 active; AID 651820; further: on the % scale 0 is the no-effect control and ±100 the full control effect
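Compounds are dispensed onto cells plated 4 h earlier at 1,000 per well, with HCVcc-Cre virus (about 0.5 moi) added next. Following 44 h of culture, luminescent signal is measured for 15 sec after 15 min with substrate at room temperature.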
Pf growth 48h = P. falciparum growth inhibition at 48 hours (one generation). AID 504832. P. falciparum luciferase growth in erythrocytes, 48 h. Potency, µM (series often up to 28.7 µM), for the others: at the top dose activity change, negative = inhibition, actives largely listed as inhibitors. 5.9% of 310,000 active; further: on the % scale 0 is the no-effect control and ±100 the full control effect
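First compound was added to culture medium, then infected red cells at 0.1% parasitemia and 2% hematocrit (final). After incubation at 37 C under 5% CO2, luciferase detection reagent was dispensed and light output recorded.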
VACV mCherry inh = inhibitors of vaccinia virus infection (mCherry reporter signal). Vaccinia virus mCherry reporter infection, fluorescence. Potency, µM (doses to about 36.5 µM), for the others: at the top dose activity change, negative = inhibition, most hits filed as inhibitors. 0.63% of 310,000 active. AID 720579; calls by dose curve; tested in A549 cells; further: on the % scale 0 is the no-effect control and ±100 the full control effect; nearly all actives have a fitted effect of over 35% in size
An asterisk follows results filed as active; i = inactive; ? = inconclusive; nt = not tested or not shown; [ ] = dose if it differs, or a comment. Unless noted, the call rests on the fitted dose curve; in most records, active means well fitted inhibition curve with a large enough effect; inconclusive means small, poorly fitted or top-dose-only effect, or another doubt; inactive means no such curve, though single readings can be large or run the other way. Potency means the concentration at half of the fitted maximal effect.

SMILES	VACV Venus inh	Pf growth 96h	NS1 inh	HCV inhibitor	Pf growth 48h	VACV mCherry inh
CCC(C)(C)n1nnnc1C(c1cc2cc3c(cc2[nH]c1=O)OCO3)N1CCCCC1 (configuration not stated)	-15%	0%	-8%	3%	?	-11%
O=C(N/N=C/c1ccc(O)cc1O)/C(=C/c1ccccc1)CCO	?	0%	-1%	?	0%	11µM*
CCN1CCN(c2ccc(S(=O)(=O)N3CCOCC3)cc2NC(=O)c2ccc(F)cc2Cl)CC1	-16%	?	nt	1%	?	-2%
O=C(NCCc1ccc(Cl)cc1)c1ccc2nc(Cc3ccccc3)oc2c1	8%	nt	nt	nt	nt	-4%
CCC(CC)C(=O)Nc1cc(Cl)ccc1C	nt	-4%	nt	nt	-19%	nt
CCC1Nc2ncnc(N3CCCCC3)c2N(Cc2ccc(C)cc2)C1=O (configuration not stated)	-20%	nt	nt	-21%	nt	-7%
CCOc1ccc(C(=O)NC(=S)Nc2cccnc2)cc1	-1%	2%	6%	4%	89%	-16%
CC(=O)c1cccc(NC(=O)CO/N=C2/CCCc3nonc32)c1	8%	61%	nt	-12%	8%	3%
CCOC(=O)N1CCN(C(=O)c2ccc3c(c2)N(Cc2cccc(Cl)c2)C(=O)c2ccccc2S3=O)CC1 (configuration not stated)	0%[7.34 µM]	19%	20%	18µM*	7.4µM*	-7%[7.34 µM]
Cn1cc(CN2CCCC(C(=O)Nc3cccc(-n4cccn4)c3)C2)cn1 (configuration not stated)	-4%	?	-1%	3%	10%	-21%
CCc1nnc(NC(=O)c2nc(S(=O)(=O)Cc3cccc(C)c3)ncc2Cl)s1	2%	35%	-6%	11µM*	-4%	10%[7.34 µM]
Cc1ccc(Cn2c(N)nc3ccccc32)cc1	-13%	-4%	-7%	10µM*	-7%	-18%
CN(C)S(=O)(=O)c1ccc(N2CCCC2)c(C(=O)N2CCN(S(=O)(=O)c3cccc(F)c3)CC2)c1	10%	-28%	nt	?	10µM*	-3%
COc1ccc(NC(=O)C(=O)Nc2ccc3nc4n(c(=O)c3c2)CCCCC4)c(OC)c1	-1%	nt	nt	nt	nt	-1%
CC(C)CC(=O)Nc1ccc(S(=O)(=O)N2CC3CC(C2)c2cccc(=O)n2C3)cc1 (configuration not stated)	-11%	-17%	nt	-8%	2%	-1%
O=C(CN1CCN(Cc2ccccc2F)C1=O)NCc1cccnc1	-8%	?	5%	11%	7%	i
O=c1oc(-c2ccccc2)nc2ccsc12	-19%	nt	-51%	8%	0%	-27%
CC1CCN(CCCNC(=O)C2CCC(CNS(=O)(=O)c3ccccc3)CC2)CC1 (configuration not stated)	nt	12µM*	-13%	-5%	21%	nt
COc1ccc(C2Nc3ccccc3C(=O)N2Cc2ccccc2)cc1COc1ccc(Cl)cc1Cl (configuration not stated)	nt	6%	nt	nt	1.7µM*	nt
CC(=O)N1C=Cc2c(c(C)c3c([nH]c4ccccc43)c2C)C1	nt	-7%	-44%	nt	1.9µM*	nt
CC(=O)c1c(C)nc2sc3c(=N)n(N)cnc3c2c1-c1ccc(Cl)cc1	4.5µM*	13µM*	18%	?	?	3.5µM*
CCN(CC)S(=O)(=O)c1cccc(C(=O)Nc2ccc(S(=O)(=O)NC3=NCCCCC3)cc2)c1	-24%	6.6µM*	nt	6%	?	-13%
CCN(C1=NS(=O)(=O)c2ccccc21)N(CC)S(=O)(=O)c1ccc(C)cc1	nt	?	nt	-24%	?	nt
COc1ccc(C2C(C(=O)Nc3ccc(Cl)cc3)=C(C)Nc3nc(SCc4cccc(C)c4)nn32)cc1OC (configuration not stated)	-2%	nt	nt	nt	nt	7%
COc1cc2c(cc1OC)CN(CC(=O)Nc1ccc(Cl)c(S(=O)(=O)N(C)C)c1)CC2	nt	?	nt	nt	13µM*	nt
SMILES	VACV Venus inh	Pf growth 96h	NS1 inh	HCV inhibitor	Pf growth 48h	VACV mCherry inh
Cc1ccc(-n2c(=O)[nH]c3ncccc3c2=O)cc1	-3%	-2%	1%	13%	10%	i
CC(C)N1CCN(Cc2ccc(-c3ccccc3)cc2)CC1CCO (configuration not stated)	-23%	?	-3%	?	13%	i
O=C(O)CCC(=O)NC(c1ccccc1)c1ccccc1	-9%	-21%	3%	18%	30%	-9%
Cc1nn(-c2ccc([N+](=O)[O-])cc2)c2c1C(c1ccc(OC(F)F)cc1)N1C(=N2)C(=O)Nc2ccccc21 (configuration not stated)	-8%	?	7%	2µM*	?	-17%
CC(C)C(=O)Nc1ccc(N2CCN(C(=O)c3cccs3)CC2)cc1	-4%	?	5%	17%	-15%	-12%
O=C(CSc1nc(-c2cccs2)cc(C(F)(F)F)n1)Nc1cc(OCC(F)(F)C(F)F)cc([N+](=O)[O-])c1	-28%	?	4%	3.5µM*	?	-9%
O=C(O)C1(NS(=O)(=O)c2ccc(F)c(Cl)c2)CCCCC1	nt	nt	-2%	18%	-3%	nt
O=C(Nc1ncccc1O)c1ccc2c(c1)OCO2	-28%	4.1µM*	nt	6%	9.3µM*	?
OCCC1CN(Cc2ccccc2O)CCN1CCCc1ccccc1 (configuration not stated)	nt	-10%	-25%	-9%	6.6µM*	nt
Cc1ccc(-c2nnn(CC(=O)N(c3ccccc3)C(C(=O)NCC3CCCO3)c3ccc(Cl)cc3)n2)cc1 (configuration not stated)	nt	8.3µM*	15%	-26%	?	nt
CN(C)S(=O)(=O)c1ccc(C(=O)Oc2cc(=O)[nH]c3ccccc23)cc1	6%	8.3µM*	-32%	8%	12%	-7%
Cn1c(=O)oc2cc(S(=O)(=O)CCC(=O)N3CCN(c4ccccc4)CC3)ccc21	1%	9.3µM*	-1%	18%	?	3%
CC(=O)c1cccc(N(C(=O)c2ccccn2)C(C(=O)NC2CCCCC2)c2cccs2)c1 (configuration not stated)	-6%	1.7µM*	5%	13%	2.6µM*	-5%
CCOC(=O)C1CCN(C(=O)C2CCCN2S(=O)(=O)c2ccc(Cl)cc2)CC1 (configuration not stated)	-10%	10µM*	3%	nt	0%	i
CCCC1CCC(c2ccc(/C(N)=N/O)cc2)CC1 (configuration not stated)	4%	21%	-50%	4%	13%	-14%
Nc1nc(Cl)nc2c1ncn2[C@@H]1O[C@H](CO)[C@H](O)[C@H]1O	nt	nt	0%	nt	nt	nt
COc1ccc(C)cc1Nc1n[n+](-c2ccccc2)c(-c2c(OC)ccc3ccccc23)s1	?	?	nt	32µM*	3.7µM*	14µM*
COc1ccc(OC)c(N2C(=O)[C@@H]3C(c4ccccc4Cl)=NO[C@@H]3C2=O)c1	-10%	12%	-4%	-4%	-1%	i
COc1ccccc1Cn1c(C)nc2ccccc21	-7%	-4%	-5%	8%	-12%	i
O=C1NC2(CCCCC2)N(C(=O)c2ccccc2)C2=C1CCCC2	nt	?	nt	3.2µM*	-7%	nt
COc1ccccc1/C=C1/SC(=O)N(CCC(=O)Nc2ccc(S(=O)(=O)Nc3nccs3)cc2)C1=O	-3%	13µM*	16%	?	-21%	-8%
COc1ccc(NS(=O)(=O)c2cccc(C(=O)NNC(=O)c3cc(C)oc3C)c2)cc1	-12%	24%	6%	-7%	1%	-13%
COc1ccc(CCNC(=O)c2cc(C3CC3)nc3c2cnn3C(C)C)cc1	nt	?	nt	10µM*	?	nt
